From PubChem BioAssay (EPA / NIEHS) come the findings set out here.

Several values for one entry are separate records, joined by “and”; a condition that tells them apart may be missing. Equal values may be shown once. The source holds several records for some structures; these can differ, active in one and inactive in another. Activity calls are given as the source filed them. Rule for the calls: active = hit-call score of the fitted dose curve at least 0.9, where 1 is the maximum; inactive = score below 0.9.

Assay [1] deals with Paired box protein Pax-6 (Homo sapiens) (UniProt P26367). In words: ATG_Pax6_CIS: Attagene CIS-FACTORIAL HepG2 Assay for human Paired Box 6 (PAX6) (AID 2282956). The note with it: HepG2 CIS-FACTORIAL PAX6 reporter transcription, RNA readout; actives raise or lower the signal. The method in brief: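 Readout: reporter transcript fluorescence after RT-PCR and capillary electrophoresis. Cells: HepG2, transiently transfected with cis-regulated MRTUs. Exposure 24 h. Gain or loss of signal fitted bidirectionally relative to DMSO.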
Chain of Paired box protein Pax-6 (Homo sapiens) (P26367 whole entry, looked up): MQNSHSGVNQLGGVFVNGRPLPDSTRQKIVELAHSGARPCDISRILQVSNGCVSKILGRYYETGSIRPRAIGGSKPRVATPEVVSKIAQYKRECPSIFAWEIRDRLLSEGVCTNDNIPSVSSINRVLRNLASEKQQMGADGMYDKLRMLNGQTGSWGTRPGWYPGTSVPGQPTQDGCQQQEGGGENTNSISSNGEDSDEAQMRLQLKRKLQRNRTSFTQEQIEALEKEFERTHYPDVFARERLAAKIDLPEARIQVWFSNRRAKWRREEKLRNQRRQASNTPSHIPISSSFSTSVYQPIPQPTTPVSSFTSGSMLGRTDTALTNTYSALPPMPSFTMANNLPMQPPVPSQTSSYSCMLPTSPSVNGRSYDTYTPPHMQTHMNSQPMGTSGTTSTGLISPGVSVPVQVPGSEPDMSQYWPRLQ

Assay [2] is described as follows: ATG_PXRE_CIS: Attagene CIS-FACTORIAL HepG2 Assay for human Pregnane X Receptor Element (PXRE) (AID 2282957). Particulars: HepG2 Attagene CIS-FACTORIAL PXRE reporter, mRNA; actives raise or lower the signal. The method in brief:
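Using HepG2 transfected with multiple reporter transcription units, endogenous factor-driven transcription was scored as reporter mRNA after 24 h exposure.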

The nature of assay [3]: ATG_PPRE_CIS: Attagene CIS-FACTORIAL HepG2 Assay for human Peroxisome Proliferator-activated Response Element (PPRE) (AID 2282958). Particulars: HepG2 PPRE cis-element reporter, Attagene transcription factor profiling; actives raise or lower the signal. The method in brief:
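HepG2 cells are transiently transfected with multiplexed cis-promoter reporter units to report endogenous PPAR activity. After 24 h dosing, reporter mRNA is read by RT-PCR and capillary electrophoresis. Fitting is bidirectional against DMSO.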

A short description of assay [4]: ATG_RORE_CIS: Attagene CIS-FACTORIAL HepG2 Assay for human RAR-related Orphan Receptor Element (RORE) (AID 2282959). Particulars: HepG2 Attagene cis-factorial RORE reporter, mRNA; actives raise or lower the signal. The method in brief: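 HepG2 cells carrying transiently transfected cis-regulated reporter units; RORE-driven reporter mRNA quantified 24 h post-dosing by RT-PCR, 6-FAM primer extension, HpaI digestion and capillary electrophoresis. Bidirectional fit versus DMSO.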

The nature of assay [5]: ATG_Sox_CIS: Attagene CIS-FACTORIAL HepG2 Assay for human SRY-box transcription factor (SOX) (AID 2282960). The note with it: HepG2 Attagene cis-factorial SOX reporter, mRNA; actives raise or lower the signal. The method in brief: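 HepG2 cells transiently transfected with multiple cis-regulated reporter units, then dosed for 24 h. Reporter mRNA quantified by RT-PCR, fluorescent labelling, HpaI digestion and capillary electrophoresis; bidirectional fit versus DMSO.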

Assay [6] addresses Transcription factor Sp1 (Homo sapiens) (UniProt P08047). In words: ATG_Sp1_CIS: Attagene CIS-FACTORIAL HepG2 Assay for human Specificity Protein 1 (Sp1) (AID 2282961). The note with it: HepG2 Sp1 cis-reporter transcription, actives raise or lower the signal. The method in brief:
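HepG2 cells transiently transfected with multiplexed cis-regulated reporter constructs, chemical exposure 24 h. Reporter mRNA quantified by RT-PCR with capillary electrophoresis; bidirectional fit relative to DMSO.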

Assay [7] can be described thus: ATG_SREBP_CIS: Attagene CIS-FACTORIAL HepG2 Assay for human Sterol Regulatory Element Binding (SREBP) (AID 2282962). Particulars: HepG2 Attagene cis-factorial SREBP reporter, mRNA; actives raise or lower the signal. The method in brief:
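Readout: fluorescent reporter-transcript peaks resolved by capillary electrophoresis after RT-PCR. Cells were human HepG2 carrying transfected cis-promoter reporter constructs, dosed for 24 h. Gain or loss of signal was fitted against DMSO controls.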

The target in assay [8] is Signal transducer and activator of transcription 3 (Homo sapiens) (UniProt P40763). Briefly: ATG_STAT3_CIS: Attagene CIS-FACTORIAL HepG2 Assay for human Signal Transducer and Activator of Transcription 3 (STAT3) (AID 2282963). The note with it: HepG2, Attagene cis-factorial STAT3 reporter transcription; actives raise or lower the signal. The method in brief: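 HepG2, MRTU-transfected, 24 h dosing. RNA → RT → PCR → FAM label → HpaI → CE. Bidirectional fit vs DMSO.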
Chain of Signal transducer and activator of transcription 3 (Homo sapiens) (P40763 whole entry, looked up): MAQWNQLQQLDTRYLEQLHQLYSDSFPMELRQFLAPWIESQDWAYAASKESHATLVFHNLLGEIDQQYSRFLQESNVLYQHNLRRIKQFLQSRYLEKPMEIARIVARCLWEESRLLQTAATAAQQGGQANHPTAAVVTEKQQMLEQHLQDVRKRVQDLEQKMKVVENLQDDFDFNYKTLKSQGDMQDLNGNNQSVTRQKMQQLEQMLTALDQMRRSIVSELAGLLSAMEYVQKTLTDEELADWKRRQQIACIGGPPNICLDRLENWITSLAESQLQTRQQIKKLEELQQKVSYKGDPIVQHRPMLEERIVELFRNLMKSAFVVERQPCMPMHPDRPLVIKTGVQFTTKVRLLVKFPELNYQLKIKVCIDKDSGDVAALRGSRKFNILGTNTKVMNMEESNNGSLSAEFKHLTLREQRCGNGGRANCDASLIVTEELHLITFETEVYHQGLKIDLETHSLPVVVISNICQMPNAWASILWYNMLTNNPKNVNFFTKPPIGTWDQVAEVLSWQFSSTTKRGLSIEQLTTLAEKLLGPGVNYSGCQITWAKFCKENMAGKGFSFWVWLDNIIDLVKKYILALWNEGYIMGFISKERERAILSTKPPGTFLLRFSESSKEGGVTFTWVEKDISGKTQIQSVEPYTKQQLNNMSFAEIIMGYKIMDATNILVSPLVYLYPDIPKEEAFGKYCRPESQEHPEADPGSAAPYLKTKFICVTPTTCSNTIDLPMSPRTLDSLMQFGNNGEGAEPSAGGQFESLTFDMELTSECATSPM

Assay [9] is described as follows: ATG_TA_CIS: Attagene CIS-FACTORIAL HepG2 Assay for human TA Basal Promoter (AID 2282964). The note with it: HepG2 Attagene CIS-factorial TA basal promoter reporter; actives raise or lower the signal. The method in brief: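 Background internal-marker endpoint from a 52-component HepG2 cis-reporter panel. Cells treated 24 h; reporter transcripts quantified via RT-PCR and CE fluorescence against DMSO baseline.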

Chain of Transcription factor Sp1 (Homo sapiens) (P08047 whole entry, looked up): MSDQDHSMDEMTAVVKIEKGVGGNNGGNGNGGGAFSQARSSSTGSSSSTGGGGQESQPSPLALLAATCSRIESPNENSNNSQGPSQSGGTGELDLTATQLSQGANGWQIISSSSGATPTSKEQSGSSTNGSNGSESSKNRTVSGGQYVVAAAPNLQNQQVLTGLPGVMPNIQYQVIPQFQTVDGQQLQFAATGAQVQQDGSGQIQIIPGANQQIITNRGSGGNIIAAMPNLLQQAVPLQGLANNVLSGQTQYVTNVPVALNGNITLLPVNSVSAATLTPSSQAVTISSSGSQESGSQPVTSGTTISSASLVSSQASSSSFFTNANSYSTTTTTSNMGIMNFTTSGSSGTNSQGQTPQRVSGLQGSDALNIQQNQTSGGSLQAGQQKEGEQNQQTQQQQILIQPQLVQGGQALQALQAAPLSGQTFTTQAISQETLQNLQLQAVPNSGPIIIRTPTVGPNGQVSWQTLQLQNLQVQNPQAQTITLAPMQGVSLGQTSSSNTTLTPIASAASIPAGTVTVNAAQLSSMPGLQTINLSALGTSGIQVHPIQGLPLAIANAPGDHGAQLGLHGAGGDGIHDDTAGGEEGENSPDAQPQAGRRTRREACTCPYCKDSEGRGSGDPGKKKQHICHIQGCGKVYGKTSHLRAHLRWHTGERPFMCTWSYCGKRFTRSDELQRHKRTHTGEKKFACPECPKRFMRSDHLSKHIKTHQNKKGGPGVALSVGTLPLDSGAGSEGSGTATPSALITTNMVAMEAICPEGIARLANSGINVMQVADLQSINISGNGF

As usually defined, the AC50 is the midpoint of the concentration-response curve, whichever way the signal moves. For `CC1(C)CC(=O)CC(C)(C)N1`, the outcome in assay [1], in [3], in [4], in [5], in assay [6] and in assay [7] was inactive. For the same compound, the result in assay [8] and in [9] was inactive. In assay [2], the AC50 is 36.2 µM (active).
With `CCCCCCCCCCCCCCCCCC(=O)OCCCCCCCCCCCCCC(C)C`, the compound was called inactive in assay [1], in [4], in [5], in [6], in [7] and in assay [8]. The result in assay [9] was inactive. In [2], the AC50 was 46.9 µM (active).
Turning to `c1ccc(Cc2ccccc2)cc1`, the outcome in assay [1], in assay [2], in [4], in [5], in assay [6] and in assay [7] was inactive. Moreover, the result in assay [8] and in assay [9] was inactive.
Regarding `CC/C=C\CCCCO`, the call in assay [1], in assay [2], in [4], in assay [5], in [6] and in assay [7] was inactive. Moreover, the call in [8] and in [9] was inactive.
As for `O=C(O)c1cccc(Cl)n1`, the compound was classed as inactive in [1], in assay [2], in assay [5], in assay [6], in assay [7] and in assay [8]. Besides, the result in assay [9] was inactive.
With `CC(C)(CO)CO`, the call in assay [1], in [2], in assay [4], in [5], in assay [6] and in assay [7] was inactive. Further, the compound was called inactive in [8] and in assay [9].
On to `C=C(C)CCCC(C)CCO` (stereo unspecified), for which the result in assay [1], in assay [4], in assay [5], in assay [6], in assay [7] and in assay [8] was inactive. The outcome in assay [9] was inactive. Also, the AC50 in assay [2] is 6.72 µM (active).
Consider `C1=COCCC1`, for which the compound was classed as inactive in assay [1], in assay [2], in assay [4], in assay [5], in assay [6] and in assay [7]. In addition, the call in [8] and in assay [9] was inactive.
For `CC(C)=CCCC(C)=CC(=O)O`, the compound was classed as inactive in assay [1], in assay [4], in [5], in [6], in assay [7] and in assay [8]. Moreover, the call in assay [9] was inactive. For the same compound, the AC50 in [2] was 29.8 µM (active).
In the case of `NC(N)=NC(N)=NCCc1ccccc1`, the compound was called inactive in assay [1], in assay [2], in assay [4], in assay [5], in [6] and in [7]. Further, the compound was classed as inactive in [8] and in [9].
With `CC(CCO)CC(C)(C)C` (stereo unspecified), the result in [1], in assay [2], in assay [4], in assay [5], in assay [6] and in assay [7] was inactive. Also, the compound was called inactive in assay [8] and in [9].
As for `CCCCOCCOCCO`, the call in assay [1], in assay [2], in assay [4], in assay [5], in assay [6] and in assay [7] was inactive. Also, the result in assay [8] and in assay [9] was inactive.
As to `O=[N+]([O-])c1cc(N(CCO)CCO)ccc1NCCO`, the call in [1], in [2], in [4], in assay [5], in assay [6] and in [7] was inactive. Further, the call in [8] and in assay [9] was inactive.
As for `OC[C@@H](O)[C@H](O)[C@@H](O)[C@@H](O)CO`, the compound was classed as inactive in assay [1], in [4], in [5], in assay [6], in [7] and in assay [8]. Also, in assay [9], the call was inactive. Further, the AC50 in assay [2] was 37.2 µM (active).
Regarding `C=CC(=O)OCC(CO)(COC(=O)C=C)COC(=O)C=C`, the AC50 in assay [1] was 11.9 µM (active); in assay [9], 100 µM (active). The call in [2], in [4], in [5], in [6], in [7] and in assay [8] was inactive.
`NS(=O)(=O)c1cc(C(=O)O)c(NCc2ccco2)cc1Cl`: the compound was called inactive in assay [1], in assay [2], in assay [4], in assay [5], in assay [6] and in assay [7]. Besides, the compound was called inactive in assay [8] and in assay [9].
As to `O=C(OCc1ccccc1)c1ccccc1O`, the outcome in [1], in assay [4], in assay [5], in assay [6], in assay [8] and in assay [9] was inactive. Moreover, the AC50 in assay [2] was 77.9 µM (active); in assay [7] it was 128 µM (active).
For the compound `OCC=Cc1ccccc1`, the outcome in [1], in assay [5], in assay [6], in assay [7], in [8] and in assay [9] was inactive. Also, in assay [2], the AC50 is 33.1 µM (active).
Consider `C=C(C)C(=O)OCCC[Si](OC)(OC)OC`, for which the call in assay [1], in [2], in assay [4], in assay [5], in [6] and in [7] was inactive. The call in [8] and in assay [9] was inactive.
With `O=C(O)C1=NN(c2ccc(S(=O)(=O)O)cc2)C(=O)C1`, the outcome in assay [1], in assay [4], in assay [5], in assay [6], in assay [7] and in assay [8] was inactive. In addition, the result in assay [9] was inactive. For the same compound, the concentration at half-maximal activity (AC50) in assay [2] is 45.8 µM (active).
Turning to `CC/C(=C(\c1ccccc1)c1ccc(OCCN(C)C)cc1)c1ccccc1`, the call in [1], in [4], in [5], in [6], in assay [7] and in assay [8] was inactive. In assay [9], the result was inactive. Moreover, in assay [7], the AC50 is 5.24 µM (active) and 3.71 µM (active).
`CCCC1CCOC(C)S1` (stereo unspecified): the outcome in assay [1], in [4], in assay [5], in assay [6], in [7] and in assay [8] was inactive. For the same compound, in assay [9], the call was inactive. The AC50 in assay [2] is 54 µM (active).
As to `CC(=O)CC(=O)N(C)C`, the compound was called inactive in assay [1], in assay [2], in [4], in assay [5], in assay [6] and in assay [7]. Besides, the outcome in assay [8] and in assay [9] was inactive.
On to `CCCCC/C=C\C=C\C(=O)OCC`, for which the half-maximal activity concentration (AC50) in assay [1] is 62.9 µM (active); in assay [2], 1.51 µM (active); in assay [5], 28.4 µM (active); in assay [6], 28.7 µM (active). Moreover, the result in assay [4], in assay [7], in assay [8] and in assay [9] was inactive.
Regarding `CC(O)CN` (stereo unspecified), the outcome in assay [1], in assay [2], in assay [4], in [5], in assay [6] and in assay [7] was inactive. The result in assay [8] and in assay [9] was inactive.
As to `CCCO`, the compound was classed as inactive in [1], in [4], in assay [5], in assay [6], in [7] and in assay [8]. For the same compound, the call in assay [9] was inactive. Besides, the AC50 in [2] was 85.4 µM (active).
Regarding `Cc1ccncc1`, the compound was classed as inactive in assay [1], in [2], in assay [4], in assay [5], in assay [6] and in assay [7]. In addition, the outcome in assay [8] and in [9] was inactive.
Regarding `CC(CO)(CO)[N+](=O)[O-]`, the call in assay [1], in assay [2], in assay [4], in assay [5], in assay [6] and in assay [7] was inactive. Moreover, the result in assay [8] and in assay [9] was inactive.
Take `c1ccc(Sc2ccccc2)cc1`: the compound was classed as inactive in assay [1], in assay [4], in [5], in assay [6], in [7] and in [8]. Further, the compound was called inactive in [9]. Besides, the AC50 in [2] is 62.7 µM (active).
In the case of `O=C(O)c1ccco1`, the outcome in assay [1], in assay [2], in assay [5], in [6], in assay [7] and in [8] was inactive. Also, in [9], the compound was classed as inactive.
Consider `CCOc1ccc(NC(C)=O)cc1`, for which the call in assay [1], in assay [2], in assay [4], in assay [5], in assay [6] and in assay [7] was inactive. The compound was classed as inactive in assay [8] and in assay [9].
